About 21,000 targets were measured; listed, in parts, are those with the largest changes and a random draw of the rest.
Compound: CC1Cc2ccccc2N1C(=O)C1CCCN(C1)C(=O)CCl (mixture of isomers) [TRIM25 ligand 11 (diastereomer mixture)]
Assay: probe-labelled cysteine peptide fold change vs DMSO (competition) (log2 fold change); higher = less target engagement (more negative = stronger competition)
Conditions: THP-1, incubation time: 4 h
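Further: competitive chemoproteomic profiling in live THP-1 cells with an iodoacetamide desthiobiotin (IA-DTB) probe, comparing probe-labelled peptide intensities in compound-treated cells against DMSO-treated controls.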

## SNRPD2_P62316_63_HCNMVLENVK (UniProt P62316)
Sequence of UniProt P62316 (P62316 whole entry, looked up): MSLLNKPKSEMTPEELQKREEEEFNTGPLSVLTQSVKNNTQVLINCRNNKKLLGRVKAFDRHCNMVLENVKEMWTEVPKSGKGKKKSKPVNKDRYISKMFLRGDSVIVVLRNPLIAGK
10 µM
  probe-labelled cysteine peptide fold change: -0.117
50 µM
  probe-labelled cysteine peptide fold change: -0.0606

## SH3GLB1_Q9Y371_304_ECSGSR (UniProt Q9Y371)
Sequence of UniProt Q9Y371 (Q9Y371 whole entry, looked up): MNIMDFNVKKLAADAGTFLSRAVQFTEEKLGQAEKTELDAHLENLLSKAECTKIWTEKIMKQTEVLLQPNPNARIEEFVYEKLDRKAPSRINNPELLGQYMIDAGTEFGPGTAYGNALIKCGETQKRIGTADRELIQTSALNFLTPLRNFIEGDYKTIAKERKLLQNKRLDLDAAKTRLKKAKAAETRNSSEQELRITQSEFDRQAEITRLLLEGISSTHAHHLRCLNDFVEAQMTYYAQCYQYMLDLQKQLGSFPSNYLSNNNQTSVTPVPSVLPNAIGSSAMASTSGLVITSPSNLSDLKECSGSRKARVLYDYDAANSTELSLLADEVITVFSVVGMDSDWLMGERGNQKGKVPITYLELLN
10 µM
  probe-labelled cysteine peptide fold change: -0.137
50 µM
  probe-labelled cysteine peptide fold change: 0.575

## SEC61A1_P61619_13_FLEVIKPFCVILPEIQKPERK (UniProt P61619)
Sequence of UniProt P61619 (P61619 whole entry, looked up): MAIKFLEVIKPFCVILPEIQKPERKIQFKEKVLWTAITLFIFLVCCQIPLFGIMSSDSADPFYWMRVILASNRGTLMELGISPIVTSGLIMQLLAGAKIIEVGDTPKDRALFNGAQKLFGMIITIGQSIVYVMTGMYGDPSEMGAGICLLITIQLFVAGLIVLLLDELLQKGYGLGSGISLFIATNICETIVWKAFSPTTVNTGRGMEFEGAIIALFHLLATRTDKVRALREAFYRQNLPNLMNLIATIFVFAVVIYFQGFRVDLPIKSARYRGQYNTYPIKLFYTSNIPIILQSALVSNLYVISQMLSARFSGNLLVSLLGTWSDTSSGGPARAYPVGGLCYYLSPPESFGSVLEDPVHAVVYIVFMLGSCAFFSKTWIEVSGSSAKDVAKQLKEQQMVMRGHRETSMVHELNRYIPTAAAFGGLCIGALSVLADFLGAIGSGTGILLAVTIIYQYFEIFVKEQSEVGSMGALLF
10 µM
  probe-labelled cysteine peptide fold change: -0.291
50 µM
  probe-labelled cysteine peptide fold change: -0.191

## SAE1_Q9UBE0_303_YCFSEMAPVCAVVGGILAQEIVK (UniProt Q9UBE0)
Sequence of UniProt Q9UBE0 (Q9UBE0 whole entry, looked up): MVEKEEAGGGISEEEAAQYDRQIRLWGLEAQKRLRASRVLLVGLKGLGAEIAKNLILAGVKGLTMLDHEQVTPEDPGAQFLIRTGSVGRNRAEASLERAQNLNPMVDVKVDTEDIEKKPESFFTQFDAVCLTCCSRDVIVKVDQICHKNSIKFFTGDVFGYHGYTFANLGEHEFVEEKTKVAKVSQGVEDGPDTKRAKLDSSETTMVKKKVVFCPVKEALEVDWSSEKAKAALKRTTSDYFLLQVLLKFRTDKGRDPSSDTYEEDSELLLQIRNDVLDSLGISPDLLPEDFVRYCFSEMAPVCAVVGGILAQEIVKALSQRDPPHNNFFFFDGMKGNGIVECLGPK
10 µM
  probe-labelled cysteine peptide fold change: -0.0632
50 µM
  probe-labelled cysteine peptide fold change: -0.0869

## SMS_P52788_256_TCGDVLDNLKGDCYQVLIEDCIPVLKR (UniProt P52788)
Sequence of UniProt P52788 (P52788 whole entry, looked up): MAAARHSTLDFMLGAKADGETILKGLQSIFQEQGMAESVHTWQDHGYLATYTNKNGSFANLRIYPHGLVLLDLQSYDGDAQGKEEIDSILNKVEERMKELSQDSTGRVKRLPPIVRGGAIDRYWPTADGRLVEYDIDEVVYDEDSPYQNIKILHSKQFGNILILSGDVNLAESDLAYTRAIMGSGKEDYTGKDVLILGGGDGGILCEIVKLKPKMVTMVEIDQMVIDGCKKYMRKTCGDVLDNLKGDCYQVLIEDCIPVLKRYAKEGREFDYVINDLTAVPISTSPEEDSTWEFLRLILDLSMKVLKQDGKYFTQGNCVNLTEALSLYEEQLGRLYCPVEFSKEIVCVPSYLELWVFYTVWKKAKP
10 µM
  probe-labelled cysteine peptide fold change: -0.302
50 µM
  probe-labelled cysteine peptide fold change: -0.139

## SNUPN_O95149_356_GSSHSPDHPGCLMEN (UniProt O95149)
Sequence of UniProt O95149 (O95149 whole entry, looked up): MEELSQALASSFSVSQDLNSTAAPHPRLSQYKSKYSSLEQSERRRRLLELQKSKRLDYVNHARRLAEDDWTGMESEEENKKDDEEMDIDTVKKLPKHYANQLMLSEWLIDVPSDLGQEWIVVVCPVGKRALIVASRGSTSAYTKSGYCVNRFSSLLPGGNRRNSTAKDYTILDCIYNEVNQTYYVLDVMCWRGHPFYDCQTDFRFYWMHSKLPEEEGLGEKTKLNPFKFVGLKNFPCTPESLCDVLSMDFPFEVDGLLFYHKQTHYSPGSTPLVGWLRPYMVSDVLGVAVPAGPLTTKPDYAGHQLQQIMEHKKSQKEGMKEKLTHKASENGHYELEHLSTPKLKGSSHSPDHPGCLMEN
10 µM
  probe-labelled cysteine peptide fold change: 0.0268
50 µM
  probe-labelled cysteine peptide fold change: -0.656

## RTRAF_Q9Y224_19_LTALDYHNPAGFNCK (UniProt Q9Y224)
Sequence of UniProt Q9Y224 (Q9Y224 whole entry): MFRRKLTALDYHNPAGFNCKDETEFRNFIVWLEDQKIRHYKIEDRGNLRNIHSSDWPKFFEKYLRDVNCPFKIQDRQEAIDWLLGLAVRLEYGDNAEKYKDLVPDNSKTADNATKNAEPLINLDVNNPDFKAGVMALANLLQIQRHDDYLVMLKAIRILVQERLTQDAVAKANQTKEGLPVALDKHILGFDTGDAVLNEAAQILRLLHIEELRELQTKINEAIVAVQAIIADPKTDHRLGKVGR
10 µM
  probe-labelled cysteine peptide fold change: 0.414
50 µM
  probe-labelled cysteine peptide fold change: 0.404

## RREB1_Q92766_291_DAMGRPFIQNNPSIPAGFHDLGFTDFSCR (UniProt Q92766)
Sequence of UniProt Q92766 (Q92766 whole entry, looked up): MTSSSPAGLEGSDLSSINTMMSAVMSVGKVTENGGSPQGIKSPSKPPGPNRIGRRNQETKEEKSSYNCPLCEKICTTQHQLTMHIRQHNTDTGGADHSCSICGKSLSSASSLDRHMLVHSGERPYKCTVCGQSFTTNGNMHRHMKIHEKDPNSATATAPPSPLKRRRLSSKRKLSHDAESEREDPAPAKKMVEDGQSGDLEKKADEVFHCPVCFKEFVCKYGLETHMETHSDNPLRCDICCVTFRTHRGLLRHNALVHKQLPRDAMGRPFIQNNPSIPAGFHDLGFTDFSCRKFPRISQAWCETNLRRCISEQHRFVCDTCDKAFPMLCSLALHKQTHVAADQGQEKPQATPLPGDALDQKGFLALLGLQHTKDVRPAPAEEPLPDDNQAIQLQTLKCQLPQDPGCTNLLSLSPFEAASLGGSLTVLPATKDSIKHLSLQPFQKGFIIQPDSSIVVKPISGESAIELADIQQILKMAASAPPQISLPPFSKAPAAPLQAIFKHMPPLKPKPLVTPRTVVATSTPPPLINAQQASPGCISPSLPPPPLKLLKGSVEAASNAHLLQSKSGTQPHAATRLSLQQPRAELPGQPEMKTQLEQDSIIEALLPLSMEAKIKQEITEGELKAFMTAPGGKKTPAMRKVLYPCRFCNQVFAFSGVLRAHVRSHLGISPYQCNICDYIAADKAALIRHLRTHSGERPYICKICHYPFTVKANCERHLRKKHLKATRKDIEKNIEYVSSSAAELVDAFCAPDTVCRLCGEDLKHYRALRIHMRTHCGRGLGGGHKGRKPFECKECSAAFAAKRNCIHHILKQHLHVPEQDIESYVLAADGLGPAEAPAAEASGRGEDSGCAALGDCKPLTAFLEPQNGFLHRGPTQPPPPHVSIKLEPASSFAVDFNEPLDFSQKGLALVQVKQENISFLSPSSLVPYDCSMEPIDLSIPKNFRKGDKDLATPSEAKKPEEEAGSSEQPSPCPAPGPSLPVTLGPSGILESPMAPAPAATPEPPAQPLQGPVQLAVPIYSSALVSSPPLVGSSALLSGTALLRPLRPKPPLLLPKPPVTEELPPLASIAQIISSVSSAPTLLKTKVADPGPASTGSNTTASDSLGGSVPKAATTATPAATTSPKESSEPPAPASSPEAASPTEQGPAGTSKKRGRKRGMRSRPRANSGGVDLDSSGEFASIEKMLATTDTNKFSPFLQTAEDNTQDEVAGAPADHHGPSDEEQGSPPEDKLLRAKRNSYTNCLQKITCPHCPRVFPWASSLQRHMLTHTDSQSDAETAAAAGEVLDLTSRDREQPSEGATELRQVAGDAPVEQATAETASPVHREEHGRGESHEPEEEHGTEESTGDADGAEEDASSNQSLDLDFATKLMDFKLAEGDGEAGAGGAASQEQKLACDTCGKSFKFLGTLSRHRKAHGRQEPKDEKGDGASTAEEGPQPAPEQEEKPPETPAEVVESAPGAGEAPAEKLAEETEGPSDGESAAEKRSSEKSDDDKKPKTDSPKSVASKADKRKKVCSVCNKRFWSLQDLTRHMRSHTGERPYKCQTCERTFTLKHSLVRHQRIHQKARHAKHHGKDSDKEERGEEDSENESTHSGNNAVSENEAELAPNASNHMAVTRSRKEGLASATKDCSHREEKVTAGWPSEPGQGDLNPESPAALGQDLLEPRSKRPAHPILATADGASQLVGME
10 µM
  probe-labelled cysteine peptide fold change: -0.104
50 µM
  probe-labelled cysteine peptide fold change: -0.0626

— the supplement of paper PMC12067093, “Discovery and optimisation of a covalent ligand for TRIM25 and its application to targeted protein ubiquitination” (Chemical Science, 2025)
